This passage reports inhibition results from PubChem BioAssay AID463190 (Sanford-Burnham Center for Chemical Genomics, 2010).

Structures are written as SMILES. Screen size: about 330,000 compounds; about 7,300 (2.2%) were called active.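 The calls were made as follows: active = inhibition of at least 40%; inactive = the rest.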 The entries come from a sample that favours actives as a whole.

The nature of the test: growth inhibition of tim10-1 ts yeast – luminescence, uHTS, primary screen (AID 463190).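 Also: mutant grown at 25 °C; 0% = DMSO wells with yeast and 100% = wells holding no yeast.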 The note with it: S. cerevisiae tim10-1 ts strain growth, BacTiter-Glo, 24 h; at 20 µM; stronger effect = higher value.
Turning to `CN(C)CCCN(Cc1cc2cc3c(cc2[nH]c1=O)OCCO3)C(=O)NC1CCCCC1`, the inhibition is 7.7% (inactive).
As to `O=C(Nc1ccc2oc(-c3ccc4ccccc4c3)nc2c1)c1cccs1`, the inhibition was 3.31% (inactive).
For `O=C(c1cnc(Cl)c(Cl)c1)N1CCN(S(=O)(=O)c2ccc(F)cc2)CC1`, the inhibition is 3.46% (inactive).
Turning to `COC(=O)[C@H](C(C)C)n1c(C)c(C(C)=O)c(C(C)=O)c1C`, the inhibition is 0.67% (inactive).
As to `CN(C)CCCO/N=C(\c1ccccc1)c1ccncc1`, the inhibition is -3.73% (inactive).
`COc1ccc(/C=C/C(=O)c2ccc(NS(=O)(=O)c3ccc(C)cc3)cc2)cc1O`: the inhibition was 31.4% (inactive).
Regarding `O=C(COC(=O)C1CCCCC1)Nc1ccc([N+](=O)[O-])cc1`, the inhibition is 13.8% (inactive).
For the compound `CN(Cc1cccs1)C(=O)CN1C(=O)c2ccccc2S1(=O)=O`, the inhibition was -8.18% (inactive).
With `O=C(CCNC(=O)c1ccc(Br)cc1)NCCCc1ccccc1`, the inhibition was 7.38% (inactive).
As for `Cc1cc(C)cc(OCC(=O)NCc2cc(C)nc3ccccc23)c1`, the inhibition is 20.5% (inactive).
In the case of `N/C(=N\S(=O)(=O)c1cc(C(F)(F)F)cc(C(F)(F)F)c1)c1cccs1`, the inhibition was 5.1% (inactive).
`COc1ccc(C(=O)c2c(C)oc3cc([N+](=O)[O-])c(O)c([N+](=O)[O-])c23)cc1`: the inhibition is 12.5% (inactive).
Turning to `Nc1nc(CC(=O)CSc2ccc(Cl)cc2)nc(Nc2ccc(F)cc2)n1`, the inhibition is 1.48% (inactive).
For the compound `O=C(CNS(=O)(=O)c1ccccc1)NCC(=O)OCc1ccccc1F`, the inhibition is 9.03% (inactive).
For `O=C(Nc1ccc(Br)cn1)c1ccc([N+](=O)[O-])cc1Cl`, the inhibition is 7.02% (inactive).
As for `CCCCCCSc1nsc(N)n1`, the figure is 26.2% (inactive); as for `Cc1cc(C)n2nc(CNS(=O)(=O)c3c(F)c(F)c(F)c(F)c3F)nc2n1`, 3.29% (inactive); as for `O=C(CN(C(=O)c1csnn1)c1cccc(Cl)c1)NC1CCCC1`, 17.6% (inactive).
For the compound `Cc1[nH]c2ccccc2c1/C=C(/C#N)C(=O)NC(C)C`, the inhibition was 20.4% (inactive).
Turning to `O=C(Oc1c(-c2ccco2)oc2ccccc2c1=O)c1cccnc1`, the inhibition is 45.4% (active).
`O=C(c1cc2cc(F)ccc2[nH]1)N1CCN(c2ccc(F)cc2)CC1`: the inhibition is -10.5% (inactive).
For `CC1CCN(S(=O)(=O)c2ccc3c(ccn3CC(=O)O)c2)CC1`, the inhibition is 6.77% (inactive).
Regarding `CC(=O)Nc1ccc(S(=O)(=O)Nc2ccc(N3CCCCC3)cc2)cc1`, the inhibition was 3.03% (inactive).
Consider `CCC(C(=O)N1CCN(S(=O)(=O)c2sc(C(=O)O)c(C)c2C(=O)O)CC1)c1ccccc1` (stereo not given), for which the inhibition is -6.62% (inactive).
`CCOc1ccc2oc(C(=O)N(CC)CC(=O)Nc3ccc(NC(C)=O)cc3)c(C)c2c1`: the inhibition is 16.8% (inactive).
Take `O=C1CC(c2ccccc2)=NN1c1ccc([N+](=O)[O-])cc1`: the inhibition was 44.5% (active).
Regarding `S=c1nc(C23CC4CC(CC(C4)C2)C3)nc2sccn12`, the inhibition was -12.4% (inactive).
In the case of `CC(C)(C)c1ccc(C(=O)NNC(=O)Cc2ccccc2)cc1`, the inhibition is -12.1% (inactive).
For the compound `CCNc1nc(NCC)nc(N(C)n2cnnc2)n1`, the inhibition is 13.1% (inactive).
The figure for `COc1ccc(NC(=O)C2C3CCC(O3)C2C(=O)O)cc1OC` (stereo not given) is -1.54% (inactive); for `COc1ccc(C(=O)CN2C(=O)NC3(CCc4ccccc43)C2=O)c(OC)c1` (stereo not given) it is -9.01% (inactive); for `COc1ccc(NC(=O)/C(Cl)=C(/Cl)S(=O)Cc2ccc(C)cc2)cn1` (stereo not given) it is 30.1% (inactive).
As to `CCc1[nH]nc(C(=O)N2CCCC(CO)(Cc3ccc(F)cc3F)C2)c1C` (stereo not given), the inhibition was 24.1% (inactive).
Regarding `CCCCNC(=S)N/N=C1\CCCCc2ccccc21`, the inhibition was 47.7% (active).
Regarding `Cc1ccc(S(=O)(=O)NCC(=O)NNC(=O)c2ccc(Br)cc2)cc1C`, the inhibition is 6.99% (inactive).
As for `COc1ccc(-c2cc(C(=O)Nc3ccccc3O)c3ccccc3n2)cc1`, the figure is 11.2% (inactive); as for `COC(=O)COc1ccc(C2NC(=O)NC(C)=C2C(=O)NCc2ccccc2)cc1OC` (stereo not given), 1.06% (inactive); as for `Cc1nonc1C(=O)N/N=C/c1ccc(O)cc1`, 51.4% (active).
As to `O=S(=O)(c1ccc(-c2ccno2)s1)N1CCCCC1`, the inhibition is 9.27% (inactive).
Take `CC(C)(C)Nc1nc(-c2ccccn2)nc2ccccc12`: the inhibition was -7.74% (inactive).
For the compound `CN=C1C=C/C(=N/N=c2\ccn(O)cc2C)C=C1C`, the inhibition is 16.6% (inactive).
For the compound `CCOc1ccc(-n2c(SCC(=O)NC3CCS(=O)(=O)C3)nnc2-c2cccnc2)cc1` (stereo not given), the inhibition was 7.61% (inactive).
In the case of `O=C(O)CC12CC3CC(C1)CC(n1ncc(NCc4ccc(F)cc4)c(Cl)c1=O)(C3)C2`, the inhibition is 0.72% (inactive).
With `O=S(=O)(Nc1ccc(O)c2ccccc12)c1ccc(OC(F)(F)F)cc1`, the inhibition is 42.5% (active).
Consider `O=C(CCCOc1ccc(Cl)cc1Cl)NNC(=O)C1CCC1`, for which the inhibition was 5.85% (inactive).
Regarding `CN(CC(=O)Nc1ccc(F)cc1)C(=O)c1ccc(-c2ccc(Cl)cc2)o1`, the inhibition was 21.8% (inactive).
Turning to `Fc1ccc(N2CCN(Cc3cnc(Oc4ccc(Br)cc4)s3)CC2)cc1`, the inhibition is 42.4% (active).
Turning to `Cc1ccc(CNC(=O)CCC(=O)N2CC(C)Sc3ccccc32)cc1` (stereo not given), the inhibition is 28.3% (inactive).
Regarding `Cc1cc(C)cc(NC(=O)C2CCCN(S(=O)(=O)c3ccc4[nH]c(=O)ccc4c3)C2)c1` (stereo not given), the inhibition was -13.6% (inactive).
As for `N/C(=N\OC(=O)Nc1ccc(Cl)c(Cl)c1)c1ncc(C(F)(F)F)cc1Cl`, the figure is 49.2% (active).
With `CC(=O)Nc1nc2ccccc2n1Cc1ccc(C)cc1`, the inhibition is 19% (inactive).
The figure for `Cc1cc(-c2ccc(S(=O)(=O)N3CCN(c4cccc(C(F)(F)F)c4)CC3)s2)on1` is -2.35% (inactive); for `CC(=O)N1N=C(c2ccccc2)OC1c1cccnc1` (stereo not given) it is 7.21% (inactive); for `CCCn1nnc2sc3c(c2c1=O)CCC(C)C3` (stereo not given) it is 9.67% (inactive).
`CCCn1c(SCC(=O)Nc2ccc(C)c(S(=O)(=O)N3CCOCC3)c2)n[nH]c1=O`: the inhibition was 11.7% (inactive).
The figure for `CCOC(=O)c1ccc(NC(=O)c2nc[nH]c2C(=O)NCc2ccccc2)cc1` is 41.1% (active); for `CCOC(=O)C1=C(C)NC(C)=C(C(=O)OCC)C1C1=COCCO1` it is 4.91% (inactive).
For `CCOC(=O)C1(CCOc2ccccc2)CCN(Cc2cc(OC)cc(OC)c2)CC1`, the inhibition was 30.7% (inactive).
For `O=S(=O)(/N=C(/Nc1ccccn1)c1ccccc1)c1ccc(Cl)cc1`, the inhibition is 20.8% (inactive).
With `COCCNC(=O)/C(C#N)=C/c1cccc(OCc2ccccc2)c1`, the inhibition is 52.7% (active).
As for `Cn1ncc(Br)c1C(=O)NCc1cccs1`, the figure is 1.74% (inactive); as for `COc1ccccc1C1C(C#N)=C(N)Oc2c1c(-c1ccccc1)nn2-c1ccccc1` (stereo not given), 40.7% (active).
Take `Cc1cc(NC(=O)CSc2nc(C(C)C)nc3sc4c(c23)CCC(C)C4)no1` (stereo not given): the inhibition was 4.7% (inactive).
`COc1ccc(/C(=N\O)c2nccc3cc(OC)c(OC)cc23)cc1OC`: the inhibition was 17.4% (inactive).
The figure for `COc1ccc(N2C(=O)CC(SC(C)C)C2=O)cc1` (stereo not given) is -8.61% (inactive); for `CCOc1ccc(C(CC(=O)O)NC(=O)Cc2ccccc2)cc1OC` (stereo not given) it is -13.2% (inactive); for `COc1ccc(CCNC(=O)c2cnc(Cl)c(Cl)c2)cc1` it is 17.4% (inactive).
Consider `Cc1nc(/N=C(\N)NC(=O)NC2CCCCC2)nc2ccccc12`, for which the inhibition is -11.5% (inactive).
As for `CSc1ccc(S(=O)(=O)NCc2ccc(Cl)cc2)cc1`, the inhibition was 44.8% (active).
`COc1ccc(C(=O)Nc2ccccc2C(=O)N/N=C/c2ccccc2OC)cc1`: the inhibition is 66.7% (active).
As for `COc1ccc(C(C(=O)NC2CCCCC2)N(C(=O)Cc2c[nH]c3ccccc23)c2ccccc2)cc1OC` (stereo not given), the inhibition is 13.4% (inactive).
For `CN1CCN(c2ccccc2NC(=O)COc2ccc(C3CCCCC3)cc2)CC1`, the inhibition was 42.9% (active).
For the compound `O=C(CNC(=O)c1cccs1)N/N=C/c1cccc(Br)c1`, the inhibition was 22% (inactive).
As to `COc1ccc(Cn2c(=O)cc(C)[nH]c2=S)cc1`, the inhibition was -11.8% (inactive).
For the compound `COc1ccc(Nc2cc(=O)n(-c3ccccc3)c3c2c(=O)n(C)c(=O)n3C)cc1`, the inhibition was 14.6% (inactive).
The figure for `Cc1cccc(N=Nc2c(C)[nH]n(-c3ccccc3)c2=O)c1` is 20.1% (inactive).
With `O=C(Cn1c(NCCO)nc2ccccc21)c1ccc(Cl)cc1Cl`, the inhibition was 1.93% (inactive).
The figure for `Cc1sc2c(c1C)c(=O)n(-c1ccccc1)c1nncn21` is 20.4% (inactive); for `Cc1ccc2c(c1)C1CN(C)CCC1N2S(=O)(=O)c1ccc(Oc2ccc([N+](=O)[O-])cc2)cc1` (stereo not given) it is 43.1% (active).
Consider `Oc1c(C(c2ccccn2)N2CCOCC2)ccc2cccnc12` (stereo not given), for which the inhibition was 43.7% (active).
As to `Cc1cccnc1NC(=O)c1cccc(S(=O)(=O)N2CCN(c3ccc(F)cc3)CC2)c1`, the inhibition was 23.8% (inactive).
Consider `COc1ccc(C)cc1Nc1n[n+](-c2ccccc2)c(-c2cccc(Cl)c2Cl)s1`, for which the inhibition was 22.9% (inactive).
For `CN1CCc2c(sc3c2c(NCc2ccco2)nc2nnnn23)C1`, the inhibition is 21.9% (inactive).
The figure for `Nc1ccccc1SC(C[N+](=O)[O-])c1ccccc1` (stereo not given) is 48.9% (active); for `C[C@H](CO)N1C[C@H](C)[C@@H](CN(C)C(=O)Nc2ccc3c(c2)OCO3)Oc2c(cccc2N(C)C)C1=O` it is 12.3% (inactive).
Consider `COc1ccc2nc(NC(=O)NC3CCCCC3)sc2c1`, for which the inhibition was 21.2% (inactive).
For `COc1ccccc1CC(NC(C)=O)C(=O)NC1CCN(C(=O)Nc2ccccc2Cl)CC1` (stereo not given), the inhibition was 12% (inactive).
On to `CCC(=O)Nc1ccc(S(=O)(=O)Nc2c(NC)c3ccccc3oc2=O)cc1`, for which the inhibition is 27% (inactive).
With `COc1ccc(CCNCc2c(-c3ccccc3)n(C)c3ccccc23)cc1`, the inhibition is 40.2% (active).
As to `COc1ccc(C(C[N+](=O)[O-])n2nc(C)cc2C)cc1` (stereo not given), the inhibition was 43.3% (active).
On to `OC(CNCC1CCCO1)Cn1c2ccc(Br)cc2c2cc(Br)ccc21` (stereo not given), for which the inhibition is 45.7% (active).
`CCN(Cc1ccncc1)C(=O)CCc1ccccc1`: the inhibition was -0.112% (inactive).
For the compound `Cc1ccc(C2=NN(C(=O)COc3ncnc4ccccc34)C(c3ccco3)C2)cc1` (stereo not given), the inhibition was -2.47% (inactive).
With `O=C(C1CCCO1)N(c1ccc(F)cc1)C1C=CS(=O)(=O)C1` (stereo not given), the inhibition was 5.92% (inactive).
Turning to `CCOC(=O)C1CCCN(S(=O)(=O)c2ccc3c(c2)C(C)(C)C(=O)N3C)C1` (stereo not given), the inhibition was -10.8% (inactive).

One may read the inhibition as the change of the read-out against control, counted positive when it falls.
